By residual activity is commonly meant the signal under treatment as a percentage of the control signal.

In experiment [1] the target is T1, CDK9/cyclin T1 (Homo sapiens) (UniProt O60563+P50750). As to conditions: at 1 µM.
Experiment [2] deals with T1, CDK9/cyclin T1 (Homo sapiens). Conditions: at 10 µM.
For experiment [3], the target named is T2, Serine/threonine-protein kinase Chk1 (Homo sapiens) (UniProt O14757).
T2 sequence (whole entry): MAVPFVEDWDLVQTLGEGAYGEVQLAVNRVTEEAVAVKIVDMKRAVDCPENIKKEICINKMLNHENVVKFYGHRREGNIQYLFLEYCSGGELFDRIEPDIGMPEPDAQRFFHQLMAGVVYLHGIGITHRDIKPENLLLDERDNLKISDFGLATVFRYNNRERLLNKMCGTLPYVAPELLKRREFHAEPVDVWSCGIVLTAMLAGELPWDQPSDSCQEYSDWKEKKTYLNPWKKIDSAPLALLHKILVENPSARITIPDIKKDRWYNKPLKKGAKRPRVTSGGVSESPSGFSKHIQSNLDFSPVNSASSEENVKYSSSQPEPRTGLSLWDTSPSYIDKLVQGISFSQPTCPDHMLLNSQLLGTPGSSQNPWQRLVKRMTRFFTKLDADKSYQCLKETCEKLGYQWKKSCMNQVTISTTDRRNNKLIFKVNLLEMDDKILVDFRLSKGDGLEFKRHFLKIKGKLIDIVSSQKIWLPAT
Conditions: at 1 µM.

Experiment [4] concerns the target T2, Serine/threonine-protein kinase Chk1 (Homo sapiens). Conditions: at 10 µM.
Experiment [5] addresses Serine/threonine-protein kinase Chk2 (Homo sapiens) (UniProt O96017). As to conditions: at 1 µM.
Experiment [6] shares this target. As to conditions: at 10 µM.
For experiment [7], the target named is Casein kinase I isoform gamma-1 (Homo sapiens) (UniProt Q9HCP0). Conditions: at 1 µM.
Chain of Casein kinase I isoform gamma-1 (Homo sapiens) (Q9HCP0 whole entry, looked up, canonical isoform): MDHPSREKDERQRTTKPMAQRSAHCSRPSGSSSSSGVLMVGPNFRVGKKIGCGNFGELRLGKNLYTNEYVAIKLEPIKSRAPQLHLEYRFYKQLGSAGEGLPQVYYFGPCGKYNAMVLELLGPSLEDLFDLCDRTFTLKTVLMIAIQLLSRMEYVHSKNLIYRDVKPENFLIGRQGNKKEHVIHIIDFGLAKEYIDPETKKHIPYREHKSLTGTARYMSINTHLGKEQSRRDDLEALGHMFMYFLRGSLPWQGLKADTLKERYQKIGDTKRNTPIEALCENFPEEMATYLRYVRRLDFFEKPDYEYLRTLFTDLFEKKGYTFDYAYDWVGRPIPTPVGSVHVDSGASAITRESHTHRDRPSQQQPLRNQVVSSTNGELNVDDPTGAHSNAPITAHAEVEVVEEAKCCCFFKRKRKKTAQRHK
Experiment [8] has the same target. Conditions: at 10 µM.
Experiment [9] concerns the target Casein kinase I isoform delta (Homo sapiens) (UniProt P48730). As to conditions: at 1 µM.
The target is the same in experiment [10]. As to conditions: at 10 µM.

Chain of Serine/threonine-protein kinase Chk2 (Homo sapiens) (O96017 whole entry): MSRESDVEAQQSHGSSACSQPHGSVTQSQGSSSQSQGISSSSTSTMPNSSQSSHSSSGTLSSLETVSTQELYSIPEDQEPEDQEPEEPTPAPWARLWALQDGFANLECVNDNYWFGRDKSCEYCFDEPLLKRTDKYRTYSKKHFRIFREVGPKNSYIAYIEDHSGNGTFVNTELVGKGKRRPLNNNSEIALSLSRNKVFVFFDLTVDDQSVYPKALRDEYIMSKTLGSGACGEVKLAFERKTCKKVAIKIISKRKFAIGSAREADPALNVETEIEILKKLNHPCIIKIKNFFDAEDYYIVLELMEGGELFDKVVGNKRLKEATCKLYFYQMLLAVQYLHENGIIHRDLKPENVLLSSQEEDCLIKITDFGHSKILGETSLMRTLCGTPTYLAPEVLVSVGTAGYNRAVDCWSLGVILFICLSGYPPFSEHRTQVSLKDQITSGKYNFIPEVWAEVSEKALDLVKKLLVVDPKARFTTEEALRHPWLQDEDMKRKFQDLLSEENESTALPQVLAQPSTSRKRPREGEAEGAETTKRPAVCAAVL
Chain of Casein kinase I isoform delta (Homo sapiens) (P48730 whole entry, looked up, canonical isoform): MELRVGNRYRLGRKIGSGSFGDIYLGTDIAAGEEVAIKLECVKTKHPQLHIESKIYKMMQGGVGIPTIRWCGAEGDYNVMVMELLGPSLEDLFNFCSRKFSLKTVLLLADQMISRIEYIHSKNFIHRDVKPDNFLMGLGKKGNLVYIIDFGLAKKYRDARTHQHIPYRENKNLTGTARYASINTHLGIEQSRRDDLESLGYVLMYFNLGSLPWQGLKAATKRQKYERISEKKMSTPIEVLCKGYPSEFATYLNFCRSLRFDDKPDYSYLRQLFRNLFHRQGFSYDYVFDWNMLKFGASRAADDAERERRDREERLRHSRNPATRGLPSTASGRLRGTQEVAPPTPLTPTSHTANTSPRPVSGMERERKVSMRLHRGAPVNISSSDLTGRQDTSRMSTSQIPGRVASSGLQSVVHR

In the case of `Cn1nc2c3c(cccc31)C(=O)c1ccccc1-2`, the residual activity came out at 94% in experiment [1]; 90% in [2]; 94% in experiment [3]; 75% in experiment [4]; 75% in experiment [5]; 40% in [6]. Further, the residual activity came out at 99% in experiment [7], 82% in [8], 15% in [9] and 1% in experiment [10].
As to `O=c1c2ccccc2[nH]c(=S)n1CCN1CCC(=C(c2ccc(F)cc2)c2ccc(F)cc2)CC1`, the residual activity in [1] was found to be 100%; in [2] it was 97%; in experiment [3], 95%; in experiment [4], 104%; in experiment [5] it was 93%; in [6], 85%. In addition, the residual activity in [7] was found to be 82%; in experiment [8], 78%; in [9], 80%; in [10], 63%.
With `CC(=O)O/N=C1\C(=C2\C(=O)Nc3cc(Br)ccc32)Nc2ccccc21`, the residual activity in experiment [1] came out at 63%; in experiment [2], 51%; in experiment [3] it was 95%; in [4], 65%; in [5], 71%; in [6] it was 26%. Besides, the residual activity was 99% in experiment [7], 82% in [8], 78% in [9] and 48% in experiment [10].
As to `Cn1cc(/C=C2\C(=O)Nc3ccc(S(N)(=O)=O)cc32)c2ccccc21`, the residual activity worked out at 62% in experiment [1]; 55% in experiment [2]; 16% in experiment [3]; 7% in experiment [4]; 4% in experiment [5]; 1% in [6]. The residual activity worked out at 88% in [7], 52% in [8], 93% in experiment [9] and 59% in experiment [10].
As to `Cc1nc(-c2ccccc2)c(-c2ccncc2)o1`, the residual activity in [1] is 111%; in experiment [2], 98%; in [3], 102%; in experiment [4], 98%; in [5], 91%; in experiment [6], 72%. Moreover, the residual activity came to 111% in experiment [7], 82% in experiment [8], 44% in experiment [9] and 8% in experiment [10].
With `COc1ccc(C(=O)Nc2sc3c(c2C(N)=O)CCCC3)cc1OC`, the residual activity in experiment [1] is 96%; in experiment [2] it was 97%; in experiment [3] it was 81%; in experiment [4], 104%; in experiment [5], 77%; in experiment [6], 98%. In addition, the residual activity amounted to 84% in experiment [7], 103% in experiment [8], 89% in [9] and 96% in experiment [10].
As for `CN(C)c1ccc(/C=C2\C(=O)Nc3ccccc32)cc1`, the residual activity in [1] was 107%; in experiment [2] it was 93%; in experiment [3], 90%; in experiment [4], 72%; in experiment [5], 73%; in experiment [6], 36%. The residual activity in experiment [7] is 91%; in experiment [8], 74%; in experiment [9] it was 56%; in experiment [10], 21%.
`CC(C)n1cnc2/c(=N/c3cccc(Cl)c3)nc(NCCO)[nH]c21`: the residual activity came to 63% in experiment [1]; 24% in experiment [2]; 38% in experiment [3]; 25% in experiment [4]; 64% in experiment [5]; 21% in experiment [6]. The residual activity worked out at 8% in [7], 0% in experiment [8], 37% in [9] and 7% in [10].
As for `N#CCCc1ccc2c(c1)-c1[nH]c3ccc([N+](=O)[O-])cc3c1CC(=O)N2`, the residual activity in experiment [1] amounted to 1%; in experiment [2], 0%; in experiment [3], 39%; in experiment [4], 16%; in experiment [5] it was 4%; in [6] it was 0%.
In the case of `COc1cc2ncnc(Nc3ccc(NC(=O)c4ccccc4)cc3)c2cc1OC`, the residual activity amounted to 111% in [1]; 100% in [2]; 97% in [3]; 99% in [4]; 34% in experiment [5]; 8% in experiment [6]. The residual activity in [7] is 92%; in [8], 78%; in experiment [9], 79%; in experiment [10], 69%.
For `O=C1Nc2cc(Br)ccc2/C1=C1/Nc2ccccc2/C1=N\O`, the residual activity in [1] is 32%; in experiment [2], 42%; in [3], 45%; in [4], 19%; in experiment [5], 18%; in experiment [6] it was 3%. Besides, the residual activity in experiment [7] is 64%; in [8], 73%; in [9] it was 51%; in experiment [10], 17%.
For the compound `c1ccc(-c2n[nH]c3c2oc2ccccc23)cc1`, the residual activity worked out at 88% in [1]; 78% in [2]; 86% in experiment [3]; 89% in [4]; 85% in experiment [5]; 57% in experiment [6]. Besides, the residual activity in experiment [7] turned out to be 87%; in [8] it was 73%; in experiment [9] it was 75%; in [10] it was 33%.
With `CO[C@@H]1[C@H](N(C)C(=O)c2ccccc2)C[C@H]2O[C@]1(C)n1c3ccccc3c3c4c(c5c6ccccc6n2c5c31)C(=O)NC4`, the residual activity is 70% in experiment [1]; 58% in [2]; 59% in experiment [3]; 65% in experiment [4]; 79% in experiment [5]; 54% in experiment [6]. Besides, the residual activity came to 66% in [7], 49% in experiment [8], 80% in experiment [9] and 69% in [10].
As for `CC(C)n1cnc2c(NCc3ccccc3)nc(NCCCO)nc21`, the residual activity turned out to be 56% in experiment [1]; 7% in [2]; 95% in experiment [3]; 87% in experiment [4]; 86% in experiment [5]; 60% in experiment [6]. For the same compound, the residual activity in experiment [7] is 94%; in experiment [8], 49%; in [9], 70%; in experiment [10] it was 22%.
For the compound `Cn1cnc2cc3c(Nc4cccc(Br)c4)ncnc3cc21`, the residual activity in experiment [1] is 108%; in experiment [2], 93%; in experiment [3], 95%; in experiment [4] it was 92%; in experiment [5] it was 89%; in experiment [6], 56%. Moreover, the residual activity in experiment [7] turned out to be 84%; in experiment [8], 81%; in experiment [9] it was 87%; in experiment [10], 64%.
Regarding `O=c1cc(-c2cccc3c2Sc2ccccc2S3)oc(N2CCOCC2)c1`, the residual activity in experiment [1] was determined as 100%; in experiment [2], 89%; in experiment [3] it was 97%; in experiment [4], 94%; in experiment [5] it was 106%; in experiment [6], 87%. Besides, the residual activity was determined as 101% in experiment [7], 43% in [8], 92% in experiment [9] and 44% in experiment [10].
In the case of `Oc1n[nH]c2nnc(-c3c(-c4ccccc4)nn4ccccc34)cc12`, the residual activity in experiment [1] was 90%; in experiment [2] it was 99%; in [3], 93%; in experiment [4] it was 81%; in [5], 19%; in experiment [6], 11%. For the same compound, the residual activity came out at 94% in [7], 83% in [8], 84% in experiment [9] and 54% in experiment [10].

(Values after ChEMBL document CHEMBL2218924, “A broad activity screen in support of a chemogenomic map for kinase signalling research and drug discovery” (Biochem J, 2013).)
